# PostGolgi yeast – growth inhibition of a yeast mutant, post-Golgi transport screen; 0.9% of 98,000 active; post-Golgi transport phenotypic cell assay; AID 739; inhibition, % at 10 µM;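 also: yeast cells grown in 1536-well plates; yeast grown about 18 h at 30C before absorbance read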
# CYP2C9 inh – human CYP2C9 inhibition | CYP2C9 Supersomes, luciferin-H conversion, luminescence | inhibition, % at 5 µM | AID 777 | P11712 | 20% of 96,000 active;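 active = blocking of liver enzyme CYP2C9 beyond about 50% at 5 µM, limit read from the data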
# Target sequence (P11712 whole entry, looked up): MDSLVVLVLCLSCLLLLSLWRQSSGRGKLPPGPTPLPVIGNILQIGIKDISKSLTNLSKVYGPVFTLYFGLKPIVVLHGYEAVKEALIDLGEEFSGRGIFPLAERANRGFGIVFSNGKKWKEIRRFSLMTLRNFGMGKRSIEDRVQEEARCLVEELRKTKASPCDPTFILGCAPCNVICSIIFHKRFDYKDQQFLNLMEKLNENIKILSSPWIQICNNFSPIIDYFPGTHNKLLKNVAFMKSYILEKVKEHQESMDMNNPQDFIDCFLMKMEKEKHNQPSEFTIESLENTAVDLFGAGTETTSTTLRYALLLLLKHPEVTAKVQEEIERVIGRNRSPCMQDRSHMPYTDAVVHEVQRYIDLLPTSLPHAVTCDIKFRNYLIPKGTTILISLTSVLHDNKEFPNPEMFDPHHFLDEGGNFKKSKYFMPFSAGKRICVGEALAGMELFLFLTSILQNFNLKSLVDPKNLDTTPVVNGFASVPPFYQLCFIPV
# CYP2C9 activ – CYP2C9 (human) activation; P11712; recombinant CYP2C9, luciferin-H conversion, luminescence; hits give high values; factor 1 = untreated enzyme, 0 = blocked; activation factor at 5 µM; 1.4% of 96,000 active;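 active = activation factor of 2 or more for CYP2C9 at a 5 µM dose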;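 also: 0 = sulfaphenazole-blocked wells and 1 = vehicle-only wells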
# CYP2C19 inhib – human CYP2C19 inhibition | CYP2C19 Supersomes, luciferin-H EGE luminescence, 30 min | AID 778 | inhibition, % at 5 µM | P33261 | 21% of 96,000 active;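 active = CYP2C19 inhibition above a set limit at 5 µM in the primary screen, cut at about 50% in these data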;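 also: plate controls were negative control wells for no effect and 2.5 mM tranylcypromine positive control for full effect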
# CYP2C19 act – cytochrome P450 2C19 (human) activation | P33261 | recombinant CYP2C19, luciferin-H EGE luminescence; hits give high values; 0 = fully inhibited enzyme, 1 = untreated enzyme | activation factor at 5 µM | 96,000 tested, under 10 active | AID 1025;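 active = activation factor of at least 2 at 5 µM in the primary screen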;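 also: 0 = wells with 2.5 mM tranylcypromine and 1 = vehicle-only wells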
# PostGolgi ctrl – inhibits growth of the yeast control strain | efflux-deficient yeast background strain, growth absorbance A615, 16 h | inhibition, % at 10 µM | 5% of 98,000 active
# Active calls of the source: *; . = no result shown. Only some compounds are listed: those with a hit (about 32% of all), similar ones and a draw of the others. Rule as the data show it, unless noted: active = inhibition above about 30%; inactive = the rest.
SMILES,PostGolgi yeast,CYP2C9 inh,CYP2C9 activ,CYP2C19 inhib,CYP2C19 act,PostGolgi ctrl
CCC(C(=O)NC1CCCC1)N(C(=O)Cn1nnc(-c2ccc(C)o2)n1)C(C)(C)C (stereo unspecified),-3.1,19.2,0.8,26.7,0.7,5.8
CCOc1ccc(NC(=O)c2cccc3c2C(=O)N(CCOC)C3)cc1,2.7,72.1*,0.3,20.5,0.8,30.7*
COc1ccc(NC(=O)CSc2nnc(-c3ccccc3)n2Cc2ccco2)c(OC)c1,11.6,85.6*,0.1,91.2*,0.1,10.2
CCOC(=O)C1/C(=N\O)CC(C)(O)C(C(=O)OCC)C1c1ccc(N(C)C)cc1 (stereo unspecified),1.0,20.8,0.8,83.6*,0.2,7.8
COc1cccc(C(=O)N(c2ccc(OC)cc2OC)C2C=CS(=O)(=O)C2)c1 (stereo unspecified),-6.5,19.9,0.8,28.4,0.7,-1.8
Cc1cc(N(CN2CCCC2=O)C(=O)c2ccccc2)no1,-7.2,8.5,0.9,2.6,1,12.2
CSc1nc(-c2ccccc2)[nH]c(=S)c1C(C)=O,2.8,54.7*,0.5,19.8,0.8,16.6
COC(=O)COc1ccc(S(=O)(=O)N2CCc3ccccc3C2)cc1C,-4.3,-109.0,2.1*,79.3*,0.2,7.2
O=C(NCCC(=O)N1CCNC1=O)OCc1ccccc1,9.4,-31.9,1.3,24.2,0.8,-2.2
O=C(Nc1nnc(SCc2ccc(Cl)cc2)s1)c1ccco1,8.5,20.4,0.8,18.2,0.8,-0.3
COc1cc2nc(CN(CCC(C)C)Cc3nc4cc(OC)c(OC)cc4c(=O)[nH]3)[nH]c(=O)c2cc1OC,-1.6,55.9*,0.4,34.0,0.7,-2.4
N#CC1(c2c(O)nc3n(c2=O)CCCS3)CCCCC1,8.7,8.2,0.9,-0.9,1,-1.7
O=C(O)c1ccc(CSCc2ccco2)cc1,2.6,-4.0,1,15.1,0.8,1.7
COc1ccc(-c2cc(NCCc3ccncc3)n3ncnc3n2)cc1,1.6,70.1*,0.3,49.3,0.5,2.3
Cc1ccc(S(=O)(=O)N(C)CCCC(=O)n2nc(C)cc2C)cc1,2.7,-89.3,1.9,88.8*,0.1,12.2
CCOc1ccc(CC(C(N)=O)C(N)=O)cc1CN(C)C,11.9,-5.0,1.1,-11.3,1.1,-5.8
CCCOc1ccc(N2C(=O)CC(N3CCC(C(=O)OCC)CC3)C2=O)cc1 (stereo unspecified),-1.9,17.4,0.8,9.6,0.9,-1.7
CCCNC(=O)COC(=O)c1ccccc1OCc1ccc(Cl)cc1,2.0,77.5*,0.2,87.4*,0.1,22.8
CC(Oc1ccc(F)cc1)C(=O)Nc1sc2c(c1C(=O)NCc1cccnc1)CCCC2 (stereo unspecified),-0.5,93.6*,0.1,77.6*,0.2,41.8*
CCCCn1ccnc1C(=O)c1cc(S(=O)(=O)N2CCOCC2)ccc1C,5.3,69.3*,0.3,60.1*,0.4,13.1
CCOC(=O)N1CCN(C(=O)C(CC)n2nc(C)c3sc4ccccc4c3c2=O)CC1 (stereo unspecified),-2.0,58.5*,0.4,8.6,0.9,27.5
Cc1cc(C)nc(N(C#N)Cc2ccccc2Cl)n1,5.3,-176.7,2.8*,68.4*,0.3,7.8
CCN(CC)C(=O)CN1C(=O)COCC1=O,2.2,19.7,0.8,8.1,0.9,8.8
O=C(NC1CC2CCCC(C1)N2Cc1cccs1)N1CCOCC1 (stereo unspecified),-5.5,-16.0,1.2,13.1,0.9,-6.3
Cc1ccccc1NC(=O)N1CCCC(c2nc(-c3ccc(C(C)C)cc3)no2)C1 (stereo unspecified),-15.2,69.6*,0.3,19.2,0.8,24.7
SMILES,PostGolgi yeast,CYP2C9 inh,CYP2C9 activ,CYP2C19 inhib,CYP2C19 act,PostGolgi ctrl
COc1ccccc1N1CCN(C(=O)CSc2nc3ccccc3o2)CC1,33.5*,33.8,0.7,64.2*,0.4,7.8
CC1(C)CC(=O)c2cnc(NC(=O)C3CCCC3)nc2C1,-8.4,38.1,0.6,27.3,0.7,-3.4
O=C(CS(=O)c1ccc(C(F)(F)F)cc1[N+](=O)[O-])Oc1ccc(Cl)cc1 (stereo unspecified),4.8,31.4,0.7,1.7,1,4.3
CCOc1ccc(Cc2nn[nH]n2)cc1,1.6,13.3,0.9,12.5,0.9,20.7
CCOc1ccc(C2CC(=O)NC(SC)=C2C#N)cc1 (stereo unspecified),-8.6,56.2*,0.4,36.0,0.6,0.6
CCN(CC)c1ccc(CNc2ccc(Br)cn2)cc1,-9.3,63.4*,0.4,79.8*,0.2,6.8
C=COCCNC(=O)Nc1ccc(Cl)cc1Cl,-6.8,9.0,0.9,10.0,0.9,-1.1
O=C(COC(=O)C1(c2ccc(Cl)cc2)CCCC1)NC1CCS(=O)(=O)C1 (stereo unspecified),-0.5,4.0,1,27.1,0.7,23.8
CC(C)Cc1ccc(S(=O)(=O)N2CCCC2)cc1,-2.4,78.2*,0.2,90.9*,0.1,11.1
Cc1cc(C)n2nc(SCc3nnc(SCc4ccccc4C)s3)nc2n1,13.6,0.3,1,77.1*,0.2,20.2
Cc1ccc(-c2noc(C3CCCN(C(=O)C4CCCCC4)C3)n2)o1 (stereo unspecified),-5.9,59.6*,0.4,53.1*,0.5,7.0
O=C(Nc1ccc(Cl)cc1)c1ccc(-n2cccn2)c([N+](=O)[O-])c1,11.6,-18.1,1.2,-3.8,1,37.7*
Cc1ccc(NC(=O)c2ccc(-n3cccn3)c([N+](=O)[O-])c2)cc1C,-0.9,43.1,0.6,16.9,0.8,2.3
CCOc1ccc(OCCOc2ncnc3ccccc23)cc1,2.7,11.9,0.9,33.7,0.7,8.3
Cc1cccc(-c2cc(C(=O)Nc3sc(C)c(C)c3C(N)=O)c3ccccc3n2)c1,1.8,69.0*,0.3,-0.5,1,-0.7
Nc1cc(-c2ccccc2)nn1S(=O)(=O)c1ccc(Br)cc1,-0.9,48.6,0.5,11.7,0.9,21.9
CC1CCCC/C1=N\NS(=O)(=O)c1ccc(Br)cc1 (stereo unspecified),2.0,50.8*,0.5,26.2,0.7,4.1
O=C(C1CCN(S(=O)(=O)c2cnc[nH]2)CC1)N1CCn2c1nc1ccccc12,8.9,64.1*,0.4,60.5*,0.4,22.2
C=CCNC(=S)NNC(=O)c1cccn(Cc2ccc(Cl)c(Cl)c2)c1=O,-6.3,0.4,1,11.5,0.9,-4.3
CC(OCC(O)CN(C)CCOc1ccccc1)c1ccc(Cl)cc1 (stereo unspecified),9.7,36.6,0.6,75.4*,0.2,14.3
CCCCCCCCCC(=O)N/N=C/c1ccc(C)s1,8.2,74.3*,0.3,76.9*,0.2,32.7*
Cc1cc2n(n1)C(c1ccccc1Cl)Nc1ccccc1-2 (stereo unspecified),-11.7,75.4*,0.2,85.8*,0.1,7.7
Nc1ccc2nc(-c3ccc(Cl)cc3)[nH]c2c1,-6.8,47.8,0.5,58.7*,0.4,16.4
CC(=O)Nc1ccc(S(=O)(=O)N2CCN(CC(=O)NC3CCCC3)CC2)cc1,-3.6,-8.8,1.1,-21.1,1.2,1.9
CCOC(=O)Cc1nnc(NC(=O)c2ccccc2OCC)s1,-10.6,.,.,.,.,9.2
c1ccc(CSc2ncnc3c2cnn3Cc2ccccc2)cc1,6.9,19.3,0.8,11.9,0.9,16.9
CCCc1nc2c(nnn2Cc2ccccc2)c(=O)[nH]1,21.6,0.5,1,78.5*,0.2,6.9
